# Data published in the supplement of paper PMC8728848.
# The full list was thinned out, with the strongest signals kept by preference.
# B1: Siglec-9 (Homo sapiens), Q9Y336 (protein)
# chain: MLLLLLPLLWGRERAEGQTSKLLTMQSSVTVQEGLCVHVPCSFSYPSHGWIYPGPVVHGYWFREGANTDQDAPVATNNPARAVWEETRDRFHLLGDPHTKNCTLSIRDARRSDAGRYFFKMEKGSIKWNYKHHRLSVNVTALTHRPNILIPGTLESGCPQNLTCSVPWACEQGTPPMISWIGTSVSPLDPSTTRSSVLTLIPQPQDHGTSLTCQVTFPGASVTTNKTVHLNVSYPPQNLTMTVFQGDGTVSTVLGNGSSLSLPEGQSLRLVCAVDAVDSNPPARLSLSWRGLTLCPSQPSNPGVLELPWVHLRDAAEFTCRAQNPLGSQQVYLNVSLQSKATSGVTQGVVGGAGATALVFLSFCVIFVVVRSCRKKSARPAAGVGDTGIEDANAVRGSASQGPLTEPWAEDSPPDQPPPASARSSVGEGELQYASLSFQMVKPWDSRGQEATDTEYSEIKIHR
# Legend:
# Assay in all cases: glycan array binding signal (z-score within array); higher = stronger binding
# Conditions in all cases: glycan notation: IUPAC condensed, linker removed; mutation: R120K
# [1] = molecular target: Fuc(a1-2)Gal(b1-3)GlcNAc(b1-3)GalNAc
# How it was run: (§1)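 Glycan array binding is given as a within-array Z-score, which can be read as non-binding when negative. The arrays, 3228 of them, came from the Consortium for Functional Glycomics database and were retained only where the protein sequence was available. Z-scores were averaged across arrays of the same protein sequence at different concentrations or buffers and across linkers.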
# [2] = molecular target: Fuc(a1-2)Gal(b1-3)[Fuc(a1-4)]GlcNAc(b1-2)Man(a1-3)[Fuc(a1-2)Gal(b1-3)[Fuc(a1-4)]GlcNAc(b1-2)Man(a1-3)]Man(b1-4)GlcNAc(b1-4)GlcNAc
# How it was run: as §1
# [3] = molecular target: Fuc(a1-2)Gal(b1-4)Fuc(a1-3)]GlcNAc(b1-2)Man(a1-3)[Fuc(a1-2)Gal(b1-4)[Fuc(a1-3)]GlcNAc(b1-2)Man(a1-6)]Man(b1-4)GlcNAc(b1-4)GlcNAc
# How it was run: as §1
# [4] = molecular target: Fuc(a1-2)Gal(b1-4)GlcNAc(b1-3)Gal(b1-4)GlcNAc(b1-2)Man(a1-3)[Fuc(a1-2)Gal(b1-4)GlcNAc(b1-3)Gal(b1-4)GlcNAc(b1-2)Man(a1-6)]Man(b1-4)GlcNAc(b1-4)GlcNAc
# How it was run: as §1
# [5] = molecular target: Fuc(a1-2)Gal(b1-4)[Fuc(a1-3)]GlcNAc
# How it was run: as §1
# [6] = molecular target: Fuc(a1-2)Gal6S(b1-3)GlcNAc6S
# How it was run: as §1
# [7] = molecular target: Fuc(a1-2)[Gal(a1-3)]Gal(b1-3)GlcNAc(b1-2)Man(a1-3)[Fuc(a1-2)[Gal(a1-3)]Gal(b1-3)GlcNAc(b1-2)Man(a1-6)]Man(b1-4)GlcNAc(b1-4)[Fuc(a1-6)]GlcNAc
# How it was run: as §1
# [8] = molecular target: Fuc(a1-2)[Gal(a1-3)]Gal(b1-4)GlcNAc(b1-3)[Fuc(a1-2)[Gal(a1-3)]Gal(b1-4)GlcNAc(b1-6)]GalNAc
# How it was run: as §1
# Fuc(a1-3)GlcNAc = molecular target: Fuc(a1-3)GlcNAc
# How it was run: as §1
# [9] = molecular target: Fuc(a1-3)[Gal(b1-4)]GlcNAc(b1-3)Gal(b1-3)[Fuc(a1-4)]GlcNAc
# How it was run: as §1
# Fuc(a1-4)GlcNAc = molecular target: Fuc(a1-4)GlcNAc
# How it was run: as §1
# [10] = molecular target: Gal(a1-3)Gal(b1-3)GlcNAc(b1-2)Man
# How it was run: as §1
# [11] = molecular target: Gal(a1-3)Gal(b1-4)[Fuc(a1-3)]GlcNAc(b1-2)Man(a1-3)[Gal(a1-3)Gal(b1-4)[Fuc(a1-3)]GlcNAc(b1-2)Man(a1-6)]Man(b1-4)GlcNAc(b1-4)GlcNAc
# How it was run: as §1
# [12] = molecular target: Gal(b1-3)GlcNAc(b1-2)Man(a1-3)[Gal(b1-3)GlcNAc(b1-2)Man(a1-6)]Man(b1-4)GlcNAc(b1-4)[Fuc(a1-6)]GlcNAc
# How it was run: as §1
# Gal(b1-4)Gal = molecular target: Gal(b1-4)Gal
# How it was run: as §1
# [13] = molecular target: Gal(b1-4)GlcNAc(b1-3)Gal(b1-3)GalNAc
# How it was run: as §1
# [14] = molecular target: Gal(b1-4)GlcNAc(b1-3)Gal(b1-4)GlcNAc(b1-2)Man(a1-3)[Gal(b1-4)GlcNAc(b1-3)Gal(b1-4)GlcNAc(b1-2)Man(a1-6)]Man(b1-4)GlcNAc(b1-4)[Fuc(a1-6)]GlcNAc
# How it was run: as §1
# [15] = molecular target: Gal(b1-4)GlcNAc(b1-3)Gal(b1-4)GlcNAc(b1-3)Gal(b1-4)GlcNAc(b1-3)Gal(b1-4)GlcNAc(b1-2)[Gal(b1-4)GlcNAc(b1-3)Gal(b1-4)GlcNAc(b1-3)Gal(b1-4)GlcNAc(b1-3)Gal(b1-4)GlcNAc(b1-6)]Man(a1-6)[Gal(b1-4)GlcNAc(b1-3)Gal(b1-4)GlcNAc(b1-3)Gal(b1-4)GlcNAc(b1-3)Gal(b1-4)GlcNAc(b1-2)Man(a1-3)]Man(b1-4)GlcNAc(b1-4)[Fuc(a1-6)]GlcNAc
# How it was run: as §1
# [16] = molecular target: Gal(b1-4)GlcNAc(b1-3)GalNAc
# How it was run: as §1
# [17] = molecular target: Gal(b1-4)GlcNAc(b1-6)GalNAc
# How it was run: as §1
# Gal(b1-4)GlcNAc6P = molecular target: Gal(b1-4)GlcNAc6P
# How it was run: as §1
# Gal3S(b1-3)GlcNAc = molecular target: Gal3S(b1-3)GlcNAc
# How it was run: as §1
# GalNAc3S(b1-4)GlcNAc = molecular target: GalNAc3S(b1-4)GlcNAc
# How it was run: as §1
# GalNAc3S(b1-4)GlcNAc3S = molecular target: GalNAc3S(b1-4)GlcNAc3S
# How it was run: as §1
# [18] = molecular target: GalNAc3S(b1-4)[Fuc(a1-3)]GlcNAc
# How it was run: as §1
# [19] = molecular target: GlcNAc(b1-2)Man(a1-3)[GlcNAc(b1-2)Man(a1-6)]Man(b1-4)GlcNAc(b1-4)[Fuc(a1-6)]GlcNAc
# How it was run: as §1
# [20] = molecular target: GlcNAc(b1-2)[GlcNAc(b1-4)]Man(a1-3)[GlcNAc(b1-4)][GlcNAc(b1-2)Man(a1-6)]Man(b1-4)GlcNAc(b1-4)GlcNAc
# How it was run: as §1
# [21] = molecular target: GlcNAc(b1-2)[GlcNAc(b1-6)]Man(a1-6)[GlcNAc(b1-2)Man(a1-3)]Man(b1-4)GlcNAc(b1-4)GlcNAc
# How it was run: as §1
# [22] = molecular target: GlcNAc(b1-3)Gal(b1-4)GlcNAc(b1-2)Man(a1-3)[GlcNAc(b1-3)Gal(b1-4)GlcNAc(b1-2)Man(a1-6)]Man(b1-4)GlcNAc(b1-4)[Fuc(a1-6)]GlcNAc
# How it was run: as §1
# [23] = molecular target: GlcNAc(b1-3)Gal(b1-4)GlcNAc(b1-2)[GlcNAc(b1-3)Gal(b1-4)GlcNAc(b1-6)]Man(a1-6)[GlcNAc(b1-3)Gal(b1-4)GlcNAc(b1-2)Man(a1-3)]Man(b1-4)GlcNAc(b1-4)GlcNAc
# How it was run: as §1
# [24] = molecular target: GlcNAc(b1-3)Gal(b1-4)GlcNAc(b1-3)GalNAc
# How it was run: as §1
# Kdn(a2-3)Gal(b1-4)Glc = molecular target: Kdn(a2-3)Gal(b1-4)Glc
# How it was run: as §1
# [25] = molecular target: Man(a1-2)Man(a1-2)Man(a1-6)[Man(a1-3)]Man
# How it was run: as §1
# [26] = molecular target: Man(a1-2)Man(a1-6)[Man(a1-3)]Man(a1-6)[Man(a1-2)Man(a1-2)Man(a1-3)]Man
# How it was run: as §1
# Neu5Ac(a2-3)Gal = molecular target: Neu5Ac(a2-3)Gal
# How it was run: as §1
# [27] = molecular target: Neu5Ac(a2-3)Gal(b1-3)GalNAc
# How it was run: as §1
# [28] = molecular target: Neu5Ac(a2-3)Gal(b1-3)GalNAc(b1-4)Gal(b1-4)Glc
# How it was run: as §1
# [29] = molecular target: Neu5Ac(a2-3)Gal(b1-3)GalNAc(b1-4)[Neu5Ac(a2-8)Neu5Ac(a2-3)]Gal(b1-4)Glc
# How it was run: as §1
# [30] = molecular target: Neu5Ac(a2-3)Gal(b1-3)GlcNAc(b1-2)Man(a1-3)[Neu5Ac(a2-3)Gal(b1-3)GlcNAc(b1-2)Man(a1-6)]Man(b1-4)GlcNAc(b1-4)GlcNAc
# How it was run: as §1
# [31] = molecular target: Neu5Ac(a2-3)Gal(b1-3)]Neu5Ac(a2-3)Gal(b1-4)]GlcNAc
# How it was run: as §1
# Neu5Ac(a2-3)Gal(b1-4)Glc = molecular target: Neu5Ac(a2-3)Gal(b1-4)Glc
# How it was run: as §1
# [32] = molecular target: Neu5Ac(a2-3)Gal(b1-4)GlcNAc(b1-2)Man(a1-3)[GlcNAc(b1-4)][Neu5Ac(a2-3)Gal(b1-4)GlcNAc(b1-2)Man(a1-6)]Man(b1-4)GlcNAc(b1-4)GlcNAc
# How it was run: as §1
# [33] = molecular target: Neu5Ac(a2-3)Gal(b1-4)[Fuc(a1-3)]GlcNAc(b1-6)[Gal(b1-3)]GalNAc
# How it was run: as §1
# [34] = molecular target: Neu5Ac(a2-6)Gal(b1-4)GlcNAc(b1-2)[Neu5Ac(a2-6)Gal(b1-4)GlcNAc(b1-4)]Man(a1-3)[GlcNAc(b1-4)][Neu5Ac(a2-6)Gal(b1-4)GlcNAc(b1-2)[Neu5Ac(a2-6)Gal(b1-4)GlcNAc(b1-6)]Man(a1-6)]Man(b1-4)GlcNAc(b1-4)GlcNAc
# How it was run: as §1
# [35] = molecular target: Neu5Ac(a2-6)Gal(b1-4)GlcNAc(b1-3)Gal(b1-3)GlcNAc
# How it was run: as §1
# [36] = molecular target: Neu5Ac(a2-6)GlcNAc(b1-4)GlcNAc
# How it was run: as §1
# [37] = molecular target: Neu5Ac(a2-8)Neu5Ac(a2-8)Neu5Ac(a2-3)[GalNAc(b1-4)]Gal(b1-4)Glc
# How it was run: as §1
# [38] = molecular target: Neu5Ac(b2-6)Gal(b1-4)GlcNAc
# How it was run: as §1
# [39] = molecular target: Neu5Gc(a2-8)Neu5Gc(a2-3)Gal(b1-4)GlcNAc(b1-3)Gal(b1-4)GlcNAc
# How it was run: as §1
# [40] = molecular target: Neu5Gc(b2-6)Gal(b1-4)GlcNAc
# How it was run: as §1
binder,measurement,setting,value
B1,glycan array binding signal (z-score),[1],-0.33
same,glycan array binding signal (z-score),[2],2.09
same,glycan array binding signal (z-score),[3],6.8
same,glycan array binding signal (z-score),[4],-0.282
same,glycan array binding signal (z-score),[5],-0.297
same,glycan array binding signal (z-score),[6],2.46
same,glycan array binding signal (z-score),[7],1.14
same,glycan array binding signal (z-score),[8],5.67
same,glycan array binding signal (z-score),Fuc(a1-3)GlcNAc,-0.568
same,glycan array binding signal (z-score),[9],-0.304
same,glycan array binding signal (z-score),Fuc(a1-4)GlcNAc,2.96
same,glycan array binding signal (z-score),[10],0.513
same,glycan array binding signal (z-score),[11],3.77
same,glycan array binding signal (z-score),[12],-0.25
same,glycan array binding signal (z-score),Gal(b1-4)Gal,1.95
same,glycan array binding signal (z-score),[13],0.236
same,glycan array binding signal (z-score),[14],-0.136
same,glycan array binding signal (z-score),[15],-0.342
same,glycan array binding signal (z-score),[16],-0.357
same,glycan array binding signal (z-score),[17],0.335
same,glycan array binding signal (z-score),Gal(b1-4)GlcNAc6P,0.464
same,glycan array binding signal (z-score),Gal3S(b1-3)GlcNAc,-0.347
same,glycan array binding signal (z-score),GalNAc3S(b1-4)GlcNAc,-0.59
same,glycan array binding signal (z-score),GalNAc3S(b1-4)GlcNAc3S,-0.23
same,glycan array binding signal (z-score),[18],-0.228
same,glycan array binding signal (z-score),[19],-0.036
same,glycan array binding signal (z-score),[20],8.32
same,glycan array binding signal (z-score),[21],-0.232
same,glycan array binding signal (z-score),[22],0.432
same,glycan array binding signal (z-score),[23],-0.559
same,glycan array binding signal (z-score),[24],0.35
same,glycan array binding signal (z-score),Kdn(a2-3)Gal(b1-4)Glc,0.194
same,glycan array binding signal (z-score),[25],0.213
same,glycan array binding signal (z-score),[26],-0.231
same,glycan array binding signal (z-score),Neu5Ac(a2-3)Gal,-0.145
same,glycan array binding signal (z-score),[27],4.95
same,glycan array binding signal (z-score),[28],0.412
same,glycan array binding signal (z-score),[29],0.069
same,glycan array binding signal (z-score),[30],3.12
same,glycan array binding signal (z-score),[31],-0.118
same,glycan array binding signal (z-score),Neu5Ac(a2-3)Gal(b1-4)Glc,4.42
same,glycan array binding signal (z-score),[32],-0.284
same,glycan array binding signal (z-score),[33],-0.345
same,glycan array binding signal (z-score),[34],-0.023
same,glycan array binding signal (z-score),[35],-0.551
same,glycan array binding signal (z-score),[36],-0.275
same,glycan array binding signal (z-score),[37],-0.338
same,glycan array binding signal (z-score),[38],-0.52
same,glycan array binding signal (z-score),[39],-0.414
same,glycan array binding signal (z-score),[40],-0.2
